# PubChem BioAssay (NCI)
# Values joined by “and” are separate entries in the source; they are usually repeats but may differ in a detail not shown here. Identical values can stand only once. This is part of a sample that, as a whole, favours compounds with a hit. Of some 83,000 tested, about 20% had one in any assay.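 A percent growth of 40 corresponds to 60% growth inhibition; 0 means no net growth; -100 means all cells died. Active threshold: below 10.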 Active and inactive are the calls of the source.
# Test system: MDA-MB-468 breast
# Assay: NCI-60 one-dose screen, 48 h (100 = growth as untreated, 0 = no growth, -100 = all killed)
# Settings: 10 µM unless noted
row,SMILES,growth
1,Clc1nccc2c(-c3csc(-c4c[nH]c5ccc(Br)cc45)n3)c[nH]c12,26.9% (inactive)
2,COc1cc(C(=O)n2nc(-c3cc(OC)c(OC)c(OC)c3)nc2N)cc(OC)c1OC,101% (inactive)
3,CN(C)c1ccc(C(=O)OCCCCCCl)cc1,95.3% (inactive)
4,COc1ccc(OC)c(CCn2cncc2-c2c[nH]c3cc(Br)ccc23)c1,-5.69% (active)
5,COc1cc(/C=C2\C(=O)Nc3cc(Cl)ccc32)ccc1OCc1ccc(F)cc1,93% (inactive)
6,Cc1cc(N/N=C/c2nc(-c3ccc(Br)cc3)oc2C)c2cc(Cl)ccc2n1,25.8% (inactive)
7,CC(C)(C)NC(=O)C(OC(=O)c1cccc(Cl)c1)c1ccc(Cl)cc1 (stereo not given),87.9% (inactive)
8,Clc1ccc(-c2nc(-c3cccs3)no2)cc1,44.7% (inactive)
9,O=C(Nc1cccc(C(F)(F)F)c1)Nc1cccc(C(F)(F)F)c1,-6.39% (active)
10,C/C(=C(/c1ccc(O)cc1)c1ccc(OCCN(C)C)cc1)c1ccc(Cl)cc1,22.2% (inactive)
11,CC(=O)OC[C@]12CCC(C)(C)C[C@H]1[C@@]1(O)[C@H](O)C[C@@H]3[C@@]4(C)CCCNC(C)(C)[C@@H]4CC[C@@]3(C)[C@]1(C)CC2,115% (inactive)
12,COc1cc2nc(Nc3cccc(Cl)c3)nc(N)c2cc1OC,26.8% (inactive)
13,CSc1nc(Nc2ccc(S(=O)(=O)Nc3ccon3)cc2)c(C#N)c(-c2ccc(Cl)cc2)n1,93.1% (inactive)
14,O=C(OCc1ncc(-c2ccc(C(F)(F)F)cc2)c(NC2CCCCCC2)n1)c1c(F)c(F)c(F)c(F)c1F,16.9% (inactive)
15,CSc1nc2sc3cc(Cl)ccc3n2c(=N)c1C#N,-45% (active)
16,CCCCCCCCCCCCCCCCCc1nccn1CCO,91.5% (inactive)
17,COc1ccc(-c2csc(N(C(=O)N3CCN(c4cc5c(cc4F)c(=O)c(C(=O)O)cn5C4CC4)CC3)c3ccccc3)n2)cc1,7.88% (active)
18,CCCN1CCN(c2ccc3nc(-c4ccc5nc(-c6ccc(OCC)c(OCC)c6)[nH]c5c4)[nH]c3c2)CC1,-77.2% (active)
19,C=C1CCC2C(C)(CO)C(O)CCC2(C)C1C/C=C1/C(=O)OCC1O/C=C/c1ccccc1 (stereo not given),80.5% (inactive)
20,Cc1ccc(NC(=O)c2cccc(CN3CCN(C)CC3)c2)cc1Oc1ccc(-c2[nH]nc3ncnc(N)c23)cc1,51.3% (inactive)

row,SMILES,growth
1,Cc1ccc2c(c1)/C(=N\N=C/c1cn(C(C)C)c3ccccc13)C(=O)N2,7.43% (active)
2,CC/C(=C(/c1ccc(OCCN(C)C)cc1)c1ccc(OC(=O)CCCCC(=O)c2c(C)[nH]c(/C=C3\N=C(c4ccc[nH]4)C=C3OC)c2C)cc1)c1ccccc1,47.5% (inactive)
3,O=C1NC(=O)C(=Cc2cc(-c3ccc(Cl)cc3)n(-c3ccccc3)n2)C(=O)N1,87.3% (inactive)
4,COc1ccc(S(=O)(=O)NCCCNc2nccc(-c3c(-c4cccc(N)c4)nc4sccn34)n2)cc1,78.7% (inactive)
5,O=C(O)c1ccccc1.[Ag],90.4% (inactive)
6,COc1ccc(Br)c2ccccc12,100% (inactive)
7,Oc1c(Cl)cc(Cl)cc1Sc1cc(Cl)cc(Cl)c1O,84% (inactive) and -2.78% (active) and 67.9% (inactive)
8,Cc1ccc2nc(NC(=O)CSc3nc(Nc4ccc([N+](=O)[O-])cc4)c(C#N)c(-c4ccccc4)n3)sc2c1,105% (inactive)
9,CC(=O)Oc1c(C)c(C)c2c(c1C)CCC(C)(CC(=O)OCCCCCCCCCCC[P+](c1ccccc1)(c1ccccc1)c1ccccc1)O2 (stereo not given),-55.7% (active)
10,c1nc2ccc(-c3cc4ccc5[nH]ncc5c4c4c3CCCC4)cc2[nH]1,17.1% (inactive)
11,NS(=O)(=O)Oc1ccc2c(ccn2C(=O)C23CC4CC(CC(C4)C2)C3)c1,90.8% (inactive)
12,COC(=O)C(OC(C)=O)C(OC(C)=O)c1ccc(OC)c(OC)c1 (stereo not given),108% (inactive)
13,CCN(CCC#N)c1ccccc1,118% (inactive)
14,O=[N+]([O-])c1c(Cl)ncnc1Cl,101% (inactive)
15,CCOC(=O)c1c(Nc2ccccc2)nn2c(-c3ccco3)c(C#N)cnc12,89.4% (inactive)
16,CC(C)OC(=O)Nc1ccc(-c2nc(-c3cccc(OCCN4CCOCC4)c3)c(-c3ccnc(Br)c3)[nH]2)cc1,-1.08% (active)
17,OCc1n(Cc2ccc3ccccc3c2)cc[n+]1Cc1ccc2ccccc2c1,-29% (active)
18,Brc1ccc(Br)nn1,-85.5% (active)
19,C=C(CN=[N+]=[N-])[C@@H]1CC[C@]2(C)[C@H](CC[C@@H]3[C@H]4[C@H]5OC(=O)[C@@]4(CCC5(C)C)CC[C@]32C)[C@@]1(C)CCC#N,72.3% [100 µM] (inactive)
20,COc1cccc(OC)c1C(=O)N[C@@H]1C(=O)N2[C@@H]1SC(C)(C)[C@@H]2C(=O)O,114% (inactive)
